Here are results for 4 compounds from PubChem BioAssay (EPA / NIEHS).

Calls of active or inactive are those of the source. The calls were made as follows: active = hit-call score of the fitted dose curve at least 0.9, where 1 is the maximum; inactive = score below 0.9.

Test [1] can be described thus: ATG_GRE_CIS: Attagene CIS-FACTORIAL HepG2 Assay for human Glucocorticoid Response Elements (GRE) (AID 2282947). As to conditions: HepG2 GRE cis-reporter, Attagene multiplex mRNA; actives raise or lower the signal. The essentials: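 Reporter transcripts read by RT-PCR with capillary electrophoresis fluorescence after a 24 h chemical exposure of HepG2 cells transiently transfected with multiple cis-element reporter units. Gain or loss fitted against DMSO.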

A short description of test [2]: ATG_ISRE_CIS: Attagene CIS-FACTORIAL HepG2 Assay for human Interferon Regulatory Factor 1 (IRF1) binding to an Interferon-Stimulated Response Element (ISRE) (AID 2282948). The conditions noted are these: HepG2 ISRE cis-reporter (Attagene), mRNA transcription readout; actives raise or lower the signal. The procedure, abridged: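 Read-out: fluorescent RT-PCR products resolved by capillary electrophoresis, reporting endogenous transcription factor activity via ISRE-driven reporter mRNA in transfected HepG2 cells dosed for 24 h; gain or loss fitted relative to DMSO.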

Test [3] in a line: ATG_M_32_CIS: Attagene CIS-FACTORIAL HepG2 Assay for M32 Transcription Factor (Internal Marker) (AID 2282949).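 Also: background control marker of the multiplexed CIS panel rather than a real target.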 As to conditions: HepG2 Attagene cis-factorial M32 reporter, mRNA; actives raise or lower the signal. The essentials:
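HepG2 transfectants (cis-regulated reporter transcription units) dosed 24 h. Reporter mRNA by RT-PCR plus CE, analysed as gain or loss relative to DMSO.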

The nature of test [4]: ATG_M_06_CIS: Attagene CIS-FACTORIAL HepG2 Assay for M06 Transcription Factor (Internal Marker) (AID 2282950). As to conditions: HepG2 Attagene CIS-FACTORIAL M06 internal marker reporter; actives raise or lower the signal. The essentials: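 Fluorescence-labelled RT-PCR products from cis-promoter reporter units, cut with HpaI and resolved by capillary electrophoresis, give the signal. Cells are human HepG2, dosed for 24 h. Serves as background control, fitted relative to DMSO.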

Test [5] deals with Hypoxia-inducible factor 1-alpha (Homo sapiens) (UniProt Q16665). The experiment in a line: ATG_HIF1a_CIS: Attagene CIS-FACTORIAL HepG2 Assay for human Hypoxia Inducible Factor 1 (HIF1A) (AID 2282951). The conditions noted are these: HepG2 Attagene cis-factorial HIF1a reporter transcription; actives raise or lower the signal. The procedure, abridged: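 HepG2, transient cis-reporter library, 24 h dosing. RNA → RT (oligo dT) → PCR → 6-FAM primer extension → HpaI → CE. Bidirectional curve fit vs DMSO.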
Hypoxia-inducible factor 1-alpha (Homo sapiens), sequence (Q16665 whole entry, looked up): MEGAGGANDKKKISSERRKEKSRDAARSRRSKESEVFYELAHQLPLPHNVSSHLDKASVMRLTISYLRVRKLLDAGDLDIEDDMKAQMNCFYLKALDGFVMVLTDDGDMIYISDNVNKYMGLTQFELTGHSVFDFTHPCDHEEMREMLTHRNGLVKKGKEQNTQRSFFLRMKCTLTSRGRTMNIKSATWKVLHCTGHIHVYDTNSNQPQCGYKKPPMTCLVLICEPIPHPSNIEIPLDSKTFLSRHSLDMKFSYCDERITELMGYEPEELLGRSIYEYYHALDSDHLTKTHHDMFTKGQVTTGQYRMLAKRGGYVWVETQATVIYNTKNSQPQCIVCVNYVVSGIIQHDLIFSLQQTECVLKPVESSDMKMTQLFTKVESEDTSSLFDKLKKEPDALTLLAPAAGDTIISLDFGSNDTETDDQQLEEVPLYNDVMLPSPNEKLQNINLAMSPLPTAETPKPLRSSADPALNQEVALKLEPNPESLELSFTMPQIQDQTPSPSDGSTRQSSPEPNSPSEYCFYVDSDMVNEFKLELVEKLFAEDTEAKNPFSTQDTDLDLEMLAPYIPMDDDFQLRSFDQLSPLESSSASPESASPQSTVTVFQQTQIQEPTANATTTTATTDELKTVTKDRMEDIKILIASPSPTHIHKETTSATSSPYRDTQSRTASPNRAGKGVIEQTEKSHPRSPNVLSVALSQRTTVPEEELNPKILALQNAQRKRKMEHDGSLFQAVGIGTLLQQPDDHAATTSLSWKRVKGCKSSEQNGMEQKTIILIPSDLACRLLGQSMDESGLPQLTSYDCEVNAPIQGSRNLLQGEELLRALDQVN

Test [6] has as its target Hepatocyte nuclear factor 6 (Homo sapiens) (UniProt Q9UBC0). The experiment in a line: ATG_HNF6_CIS: Attagene CIS-FACTORIAL HepG2 Assay for human Hepatocyte Nuclear Factor 6 (HNF6) (AID 2282952). The conditions noted are these: HepG2 Attagene cis-factorial HNF6 reporter transcription; actives raise or lower the signal. The essentials: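 Endogenous transcription factor activity in human HepG2 liver cells was captured through cis-regulated reporter constructs. After 24 h treatment, reporter mRNA was measured by RT-PCR with capillary electrophoresis, and activity was fitted in both directions relative to DMSO.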

In test [7] the target is Heat shock factor protein 1 (Homo sapiens) (UniProt Q00613). The experiment in a line: ATG_HSE_CIS: Attagene CIS-FACTORIAL HepG2 Assay for human Heat Shock Transcription Factor 1 (HSE) (AID 2282953). The conditions noted are these: HepG2 HSE cis-reporter, Attagene RNA transcription; actives raise or lower the signal. The essentials: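 After a 24 h incubation with test chemical, transfected HepG2 cells were harvested for RNA; reporter transcripts were measured by RT-PCR and capillary electrophoresis. Values reflect gain or loss of signal relative to DMSO.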
Heat shock factor protein 1 (Homo sapiens), sequence (Q00613 whole entry, looked up): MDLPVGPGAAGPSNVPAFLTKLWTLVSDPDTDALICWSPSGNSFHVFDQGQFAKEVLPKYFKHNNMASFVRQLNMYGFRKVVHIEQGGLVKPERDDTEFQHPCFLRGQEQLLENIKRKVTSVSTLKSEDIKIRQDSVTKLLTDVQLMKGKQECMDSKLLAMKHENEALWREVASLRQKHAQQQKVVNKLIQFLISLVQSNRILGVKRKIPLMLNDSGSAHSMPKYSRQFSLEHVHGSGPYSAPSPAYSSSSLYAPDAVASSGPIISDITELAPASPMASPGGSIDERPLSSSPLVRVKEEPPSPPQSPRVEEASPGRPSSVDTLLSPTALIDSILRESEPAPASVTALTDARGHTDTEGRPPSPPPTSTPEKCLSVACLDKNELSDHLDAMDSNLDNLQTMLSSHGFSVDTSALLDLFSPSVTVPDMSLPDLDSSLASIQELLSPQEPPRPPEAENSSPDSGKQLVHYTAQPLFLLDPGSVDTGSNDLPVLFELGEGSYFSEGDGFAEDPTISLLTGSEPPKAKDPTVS

Test [8] in a line: ATG_MRE_CIS: Attagene CIS-FACTORIAL HepG2 Assay for human Metal Responsive Element (MRE) (AID 2282954). The conditions noted are these: HepG2 MRE cis-reporter transcription, Attagene multiplex; actives raise or lower the signal. The essentials: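 Endogenous MRE-dependent transcription read as reporter mRNA in transiently transfected human HepG2 cells at 24 h. RNA reverse-transcribed, PCR-amplified, labelled and resolved by capillary electrophoresis; gain or loss relative to DMSO.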

The nature of test [9]: ATG_PBREM_CIS: Attagene CIS-FACTORIAL HepG2 Assay for human Phenobarbital-responsive Enhancer Module (PBREM) (AID 2282955). The conditions noted are these: HepG2 PBREM cis-reporter, Attagene multiplexed transcription; actives raise or lower the signal. The procedure, abridged:
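HepG2, transient MRTU transfection, 24 h dosing; RNA → oligo(dT) RT → PCR → 6-FAM extension → HpaI → CE. Bidirectional fit vs DMSO.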

Test [10] deals with Paired box protein Pax-6 (Homo sapiens) (UniProt P26367). The experiment in a line: ATG_Pax6_CIS: Attagene CIS-FACTORIAL HepG2 Assay for human Paired Box 6 (PAX6) (AID 2282956). As to conditions: HepG2 CIS-FACTORIAL PAX6 reporter transcription, RNA readout; actives raise or lower the signal. The procedure, abridged: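 Readout: reporter transcript fluorescence after RT-PCR and capillary electrophoresis. Cells: HepG2, transiently transfected with cis-regulated MRTUs. Exposure 24 h. Gain or loss of signal fitted bidirectionally relative to DMSO.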
Paired box protein Pax-6 (Homo sapiens), sequence (P26367 whole entry, looked up): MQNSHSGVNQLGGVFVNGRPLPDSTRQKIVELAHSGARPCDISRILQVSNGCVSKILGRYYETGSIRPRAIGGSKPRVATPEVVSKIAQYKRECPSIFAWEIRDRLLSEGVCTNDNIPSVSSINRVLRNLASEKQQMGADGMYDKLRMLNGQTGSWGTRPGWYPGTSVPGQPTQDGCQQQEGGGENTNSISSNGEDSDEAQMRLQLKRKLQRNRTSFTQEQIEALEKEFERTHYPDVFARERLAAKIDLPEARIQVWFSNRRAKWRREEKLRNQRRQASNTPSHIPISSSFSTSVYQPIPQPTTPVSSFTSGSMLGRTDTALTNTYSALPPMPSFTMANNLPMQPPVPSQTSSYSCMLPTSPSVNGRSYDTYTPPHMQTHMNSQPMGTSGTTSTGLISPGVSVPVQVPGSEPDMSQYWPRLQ

A short description of test [11]: ATG_PXRE_CIS: Attagene CIS-FACTORIAL HepG2 Assay for human Pregnane X Receptor Element (PXRE) (AID 2282957). The conditions noted are these: HepG2 Attagene CIS-FACTORIAL PXRE reporter, mRNA; actives raise or lower the signal. The procedure, abridged: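 Endogenous transcription factor activity in HepG2 was gauged through induction of reporter mRNA driven by a cis-regulating promoter element, sampled 24 h post-treatment. Activity was fitted in both directions against DMSO negative control.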

Test [12] can be described thus: ATG_RORE_CIS: Attagene CIS-FACTORIAL HepG2 Assay for human RAR-related Orphan Receptor Element (RORE) (AID 2282959). The conditions noted are these: HepG2 Attagene cis-factorial RORE reporter, mRNA; actives raise or lower the signal. The essentials:
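Multiplexed reporter assay measuring mRNA induction from a cis promoter element in transiently transfected HepG2 cells after 24 h treatment. Detection via RT-PCR and capillary electrophoresis fluorescence; DMSO serves as baseline.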

Test [13] can be described thus: ATG_Sox_CIS: Attagene CIS-FACTORIAL HepG2 Assay for human SRY-box transcription factor (SOX) (AID 2282960). The conditions noted are these: HepG2 Attagene cis-factorial SOX reporter, mRNA; actives raise or lower the signal. The essentials: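 Cells were transfected with reporter constructs under cis-regulatory promoters, then exposed to chemicals for 24 h. Reporter transcripts were quantified by fluorescence after RT-PCR and capillary electrophoresis; activity was fitted in both directions against DMSO.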

For test [14], the target named is Transcription factor Sp1 (Homo sapiens) (UniProt P08047). As to the kind of experiment: ATG_Sp1_CIS: Attagene CIS-FACTORIAL HepG2 Assay for human Specificity Protein 1 (Sp1) (AID 2282961). The conditions noted are these: HepG2 Sp1 cis-reporter transcription, actives raise or lower the signal. The procedure, abridged: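 Measures mRNA induction of an Sp1-linked reporter in HepG2 cells 24 h post-dosing. Multiplexed reporters read by RT-PCR and capillary electrophoresis; DMSO serves as negative control and baseline.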
Transcription factor Sp1 (Homo sapiens), sequence (P08047 whole entry, looked up): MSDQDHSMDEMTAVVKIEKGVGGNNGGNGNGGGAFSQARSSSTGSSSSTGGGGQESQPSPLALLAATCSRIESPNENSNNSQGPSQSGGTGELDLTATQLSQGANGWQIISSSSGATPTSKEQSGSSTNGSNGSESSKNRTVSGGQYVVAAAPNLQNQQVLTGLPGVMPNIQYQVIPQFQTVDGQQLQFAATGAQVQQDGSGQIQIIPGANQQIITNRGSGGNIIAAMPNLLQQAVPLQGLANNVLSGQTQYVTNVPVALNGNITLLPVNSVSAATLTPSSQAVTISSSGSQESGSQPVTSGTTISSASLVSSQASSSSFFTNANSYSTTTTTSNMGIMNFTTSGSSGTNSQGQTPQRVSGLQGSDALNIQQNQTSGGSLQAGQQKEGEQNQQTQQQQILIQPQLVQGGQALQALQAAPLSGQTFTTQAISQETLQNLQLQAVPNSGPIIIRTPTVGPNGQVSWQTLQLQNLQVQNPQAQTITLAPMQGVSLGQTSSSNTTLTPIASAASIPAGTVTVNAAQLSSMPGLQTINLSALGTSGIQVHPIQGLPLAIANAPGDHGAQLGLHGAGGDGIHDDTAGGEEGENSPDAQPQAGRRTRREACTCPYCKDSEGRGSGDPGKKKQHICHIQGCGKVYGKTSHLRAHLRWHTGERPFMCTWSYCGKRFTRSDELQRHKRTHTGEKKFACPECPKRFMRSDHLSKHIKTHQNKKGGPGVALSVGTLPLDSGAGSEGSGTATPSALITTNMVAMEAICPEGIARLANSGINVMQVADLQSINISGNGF

Test [15] can be described thus: ATG_SREBP_CIS: Attagene CIS-FACTORIAL HepG2 Assay for human Sterol Regulatory Element Binding (SREBP) (AID 2282962). As to conditions: HepG2 Attagene cis-factorial SREBP reporter, mRNA; actives raise or lower the signal. The essentials: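 Readout: fluorescent reporter-transcript peaks resolved by capillary electrophoresis after RT-PCR. Cells were human HepG2 carrying transfected cis-promoter reporter constructs, dosed for 24 h. Gain or loss of signal was fitted against DMSO controls.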

Test [16] deals with Signal transducer and activator of transcription 3 (Homo sapiens) (UniProt P40763). The experiment in a line: ATG_STAT3_CIS: Attagene CIS-FACTORIAL HepG2 Assay for human Signal Transducer and Activator of Transcription 3 (STAT3) (AID 2282963). The conditions noted are these: HepG2, Attagene cis-factorial STAT3 reporter transcription; actives raise or lower the signal. The essentials: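 Readout is reporter transcript quantified by RT-PCR and capillary electrophoresis, with 6-FAM primer extension and HpaI digestion. Total RNA is taken 24 h after dosing transiently transfected HepG2 carrying cis-regulated reporter units. Bidirectional fit against DMSO.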
Signal transducer and activator of transcription 3 (Homo sapiens), sequence (P40763 whole entry, looked up): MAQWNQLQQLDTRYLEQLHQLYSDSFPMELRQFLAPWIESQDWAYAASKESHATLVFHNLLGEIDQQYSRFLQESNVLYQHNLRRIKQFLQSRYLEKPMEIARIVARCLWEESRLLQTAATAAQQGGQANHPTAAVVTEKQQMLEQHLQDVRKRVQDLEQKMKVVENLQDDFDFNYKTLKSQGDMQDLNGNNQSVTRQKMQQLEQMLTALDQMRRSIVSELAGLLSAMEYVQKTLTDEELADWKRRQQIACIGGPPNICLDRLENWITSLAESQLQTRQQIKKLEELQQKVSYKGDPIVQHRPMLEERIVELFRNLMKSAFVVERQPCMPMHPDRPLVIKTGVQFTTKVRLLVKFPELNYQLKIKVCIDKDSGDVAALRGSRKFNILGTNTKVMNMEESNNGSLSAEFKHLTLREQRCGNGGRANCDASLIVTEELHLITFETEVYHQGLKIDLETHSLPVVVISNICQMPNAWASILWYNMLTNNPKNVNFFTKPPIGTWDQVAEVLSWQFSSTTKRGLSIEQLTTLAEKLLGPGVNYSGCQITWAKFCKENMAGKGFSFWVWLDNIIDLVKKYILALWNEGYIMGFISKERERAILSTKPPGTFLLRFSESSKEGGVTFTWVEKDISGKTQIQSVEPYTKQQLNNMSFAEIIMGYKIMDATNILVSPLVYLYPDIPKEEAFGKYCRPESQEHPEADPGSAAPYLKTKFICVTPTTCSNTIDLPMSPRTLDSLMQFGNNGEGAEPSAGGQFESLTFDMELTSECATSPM

A short description of test [17]: ATG_TA_CIS: Attagene CIS-FACTORIAL HepG2 Assay for human TA Basal Promoter (AID 2282964). The conditions noted are these: HepG2 Attagene CIS-factorial TA basal promoter reporter; actives raise or lower the signal. The essentials:
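Multiplexed mRNA reporter assay, HepG2, 24 h. Reporter cDNA amplified, 6-FAM primer-extended, HpaI-cut, CE-sized; DMSO = negative control and baseline.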

Test [18] can be described thus: ATG_TCF_b_cat_CIS: Attagene CIS-FACTORIAL HepG2 Assay for human T-Cell-Factor with beta-catenin (TCF/b-cat) (AID 2282965). The conditions noted are these: HepG2 TCF/beta-catenin cis-reporter transcription, actives raise or lower the signal. The procedure, abridged: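 Endogenous transcription factor activity is captured through cis-promoter reporter constructs transiently introduced into human HepG2 liver cells. Induced reporter mRNA is measured after 24 h and fitted bidirectionally relative to DMSO.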

Test [19] can be described thus: ATG_PPRE_CIS: Attagene CIS-FACTORIAL HepG2 Assay for human Peroxisome Proliferator-activated Response Element (PPRE) (AID 2282958). The conditions noted are these: HepG2 PPRE cis-element reporter, Attagene transcription factor profiling; actives raise or lower the signal. The essentials: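 Transcript-level reporter induction in transfected HepG2 cells after 24 h chemical exposure, quantified by fluorescence from RT-PCR products separated by capillary electrophoresis.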

Hepatocyte nuclear factor 6 (Homo sapiens), sequence (Q9UBC0 whole entry, looked up): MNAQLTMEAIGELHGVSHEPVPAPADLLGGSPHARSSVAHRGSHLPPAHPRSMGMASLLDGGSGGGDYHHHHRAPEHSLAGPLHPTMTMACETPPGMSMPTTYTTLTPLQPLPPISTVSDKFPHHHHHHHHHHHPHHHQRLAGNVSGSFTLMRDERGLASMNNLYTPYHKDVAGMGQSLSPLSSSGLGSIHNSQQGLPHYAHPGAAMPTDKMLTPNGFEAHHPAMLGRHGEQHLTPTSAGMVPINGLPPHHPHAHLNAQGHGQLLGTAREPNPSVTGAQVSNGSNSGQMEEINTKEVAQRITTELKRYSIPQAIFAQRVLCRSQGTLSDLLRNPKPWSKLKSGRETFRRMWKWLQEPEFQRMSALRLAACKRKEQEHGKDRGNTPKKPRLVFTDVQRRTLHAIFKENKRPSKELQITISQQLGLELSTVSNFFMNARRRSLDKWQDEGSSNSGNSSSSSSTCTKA

The term AC50 denotes the concentration giving half of the maximal activity seen. For `Oc1c(Cl)cc(Cl)c(Cl)c1Cc1c(O)c(Cl)cc(Cl)c1Cl`, the compound was classed as inactive in test [1], in test [3], in test [4], in [6], in test [13] and in [14]. Moreover, the compound was called inactive in test [15], in [16] and in test [17]. Also, the AC50 was 6 µM (active) in test [2]; 8.52 µM (active) in [5]; 17.1 µM (active) in test [7]; 9.9 µM (active) in [8]; 1.12 µM (active) in [9]; 11.1 µM (active) in test [10]. In addition, the AC50 in test [11] was 0.802 µM (active); in test [12], 2.2 µM (active); in test [18], 11.1 µM (active).
Turning to `ON=C1CCCCC1`, the compound was classed as inactive in test [1], in test [2], in test [3], in test [4], in test [5] and in test [6]. In addition, the result in test [7], in test [8], in test [9], in [10], in test [11] and in test [19] was inactive. Also, the outcome in [12], in test [13], in test [14], in [15], in test [16] and in test [17] was inactive. Also, the compound was classed as inactive in test [18].
`COC(C)(C)CCO`: the compound was called inactive in test [1], in test [2], in test [3], in test [4], in test [5] and in test [6]. Moreover, the outcome in test [7], in test [8], in test [9], in [10], in test [11] and in [12] was inactive. Also, the result in [14], in [15], in test [16] and in [17] was inactive.
On to `CCC(=O)O[C@@H]1C[C@H]2CC[C@]1(C)C2(C)C`, for which the call in [1], in [2], in test [3], in [4], in [5] and in test [6] was inactive. In addition, the result in test [7], in test [8], in test [9], in test [10], in test [11] and in test [19] was inactive. The compound was classed as inactive in test [12], in test [13], in [14], in test [15], in [16] and in test [18].
